PubChem BioAssay
“And” between values parts separate entries of the source, which are not always exact repeats. Equal entries are not always repeated. The source holds several records for some structures; these can differ, active in one and inactive in another. The source made the active and inactive calls.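 Rule for the calls, unless noted: active = normalized viability below 100% at a tested concentration; inactive = the rest.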

Assays:
[1] = stimulators of nuclear beta-catenin in C2C12, primary screen, imaging, WNT3A-conditioned medium, mouse C2C12, NPC library (AID 1117326; in the data active = nuclear beta-catenin stimulation mostly above about 4.2%, no sharp cut-off; inactive = mostly below about 10%); conditions: stronger effect = higher value
[2] = stimulators of insulin release from INS-1E, primary screen, cell-based, 5 mM glucose, NPC library (AID 1117329;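 active = compound raises insulin release from rat beta cells at 5 mM glucose, no numeric limit stated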); conditions: rat INS-1E insulin secretion, at 10 µM, stronger effect = higher value
[3] = growth inhibition of GSK3B-pretreated HCT116 cells – cell-based, CellTiter-Glo, 0.2 to 20 µM (AID 1117336;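 active = compounds lowering colon cancer cell viability after pretreatment blocking the GSK3B kinase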); conditions: HCT116 viability after GSK3B inhibitor, at 20 µM, stronger effect = higher value
[4] = inhibition of endothelial tube formation, primary screen, imaging, VEGF stimulated, CD31 staining, tube area, NPC library (AID 1117340;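 active = compound that reduces growth-factor-driven endothelial tube area in a mixed cell culture, no cutoff stated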); conditions: VEGF-stimulated ADSC/ECFC co-culture, at 10 µM, stronger effect = higher value
[5] = glucagon-like peptide 1 release enhancers, primary assay, NCI-H716 cell line, NPC library (AID 1117341;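 active = compound raises GLP1 secretion from the human gut endocrine cells, with no numeric limit stated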); conditions: NCI-H716 cells, at 10 µM, stronger effect = higher value
[6] = HCT116 colon cancer cell growth inhibition, primary screen, CellTiter-Glo luminescence, NPC library (AID 1117342;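 active = compounds that lower survival of HCT116 colon cancer cells in the luminescence readout, no numeric limit stated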); conditions: at 20 µM (top of the series)
[7] = CellTiter-Glo luminescent readout of SW480 viability loss, NPC library primary (AID 1117343;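 active = compounds that lower viability of the colon cancer cells in the luminescence readout, with no numeric limit stated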); conditions: CellTiter-Glo luminescence; at 20 µM (top of the series)
[8] = decreased DLD-1 cellular survival, CellTiter-Glo luminescent readout, NPC compound collection, primary HTS (AID 1117346;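 active = compounds that lower survival of DLD-1 colon cancer cells in the luminescence readout, no cutoff given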); conditions: DLD-1 viability, CellTiter-Glo luminescence; at 20 µM (top of the series)
[9] = molecular target: 6-phosphogluconate dehydrogenase, decarboxylating (Homo sapiens) (UniProt P52209); assay: 6PGD enzyme inhibitors, primary screen, biochemical, human, recombinant enzyme, NADPH absorbance (AID 1159550;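 active = at least 20% inhibition of 6-phosphogluconate dehydrogenase activity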); conditions: recombinant 6PGD, NADPH absorbance 341 nm; at 10 µM; stronger effect = higher value
Chain of 6-phosphogluconate dehydrogenase, decarboxylating (Homo sapiens) (P52209 whole entry, looked up): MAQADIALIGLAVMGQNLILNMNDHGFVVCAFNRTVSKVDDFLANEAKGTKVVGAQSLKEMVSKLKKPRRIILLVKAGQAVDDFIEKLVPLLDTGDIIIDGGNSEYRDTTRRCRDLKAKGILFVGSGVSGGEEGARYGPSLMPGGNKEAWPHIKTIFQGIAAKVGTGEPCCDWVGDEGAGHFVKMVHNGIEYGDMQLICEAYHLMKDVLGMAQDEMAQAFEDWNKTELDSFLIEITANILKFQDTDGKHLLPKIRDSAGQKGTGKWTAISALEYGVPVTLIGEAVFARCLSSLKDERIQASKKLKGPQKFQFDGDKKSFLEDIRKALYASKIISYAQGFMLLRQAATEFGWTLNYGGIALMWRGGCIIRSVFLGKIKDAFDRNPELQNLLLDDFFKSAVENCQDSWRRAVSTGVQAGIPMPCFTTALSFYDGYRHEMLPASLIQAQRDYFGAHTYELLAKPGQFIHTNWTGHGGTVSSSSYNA

[10] = modulation of C. elegans fzo-1 (AID 1259413; call rule not given here;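 note: fzo-1 mutant C. elegans worms in liquid wells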); conditions: C. elegans fzo-1 modulator screen, mean read-out; stronger effect = higher value
[11] = differential killing of epithelial or mesenchymal cells, primary screen, imaging, PC-3E GFP, TEM4-18 mCherry, co-culture (AID 1345086;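 active = compounds killing one labelled cell type while sparing the other, by normalised counts and ratio limits, not self-fluorescent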;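 for all read-outs here: cells exposed to compound for 72 h before imaging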;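 for red/green cell ratio (normalised): normalised mesenchymal count divided by normalised epithelial count so high means epithelial killing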); conditions: imaging cell counts, at 1 µM; for red/green cell ratio (normalised): actives lie on both sides, counts scaled to control wells, 1 = unselective
[12] = survival rescue of mitochondrial mutant cells in low glucose, primary screen, MELAS cybrids, Rieske KO mouse fibroblasts, CellTiter-Glo (AID 1508586;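 active = mean z-score across replicates of 1.96 or higher in either the MELAS or the Rieske mutant cell line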;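 note: z relative to plate mean and SD of compound and empty wells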)
[13] = molecular target: NAD(+) hydrolase SARM1 (Homo sapiens) (UniProt Q6SZW1); assay: SARM1 TIR NADase inhibitors, cell lysate, NAD-Glo luminescence (AID 1508614;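 active = compound whose remaining NAD level is above about 45 nM, limit read from the data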;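 note: higher remaining NAD means stronger inhibition of SARM1 NADase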); conditions: SAM-TIR HEK293T lysate NADase, at 1 µM, stronger effect = higher value
Chain of NAD(+) hydrolase SARM1 (Homo sapiens) (Q6SZW1 whole entry, looked up, the tested form may be a part): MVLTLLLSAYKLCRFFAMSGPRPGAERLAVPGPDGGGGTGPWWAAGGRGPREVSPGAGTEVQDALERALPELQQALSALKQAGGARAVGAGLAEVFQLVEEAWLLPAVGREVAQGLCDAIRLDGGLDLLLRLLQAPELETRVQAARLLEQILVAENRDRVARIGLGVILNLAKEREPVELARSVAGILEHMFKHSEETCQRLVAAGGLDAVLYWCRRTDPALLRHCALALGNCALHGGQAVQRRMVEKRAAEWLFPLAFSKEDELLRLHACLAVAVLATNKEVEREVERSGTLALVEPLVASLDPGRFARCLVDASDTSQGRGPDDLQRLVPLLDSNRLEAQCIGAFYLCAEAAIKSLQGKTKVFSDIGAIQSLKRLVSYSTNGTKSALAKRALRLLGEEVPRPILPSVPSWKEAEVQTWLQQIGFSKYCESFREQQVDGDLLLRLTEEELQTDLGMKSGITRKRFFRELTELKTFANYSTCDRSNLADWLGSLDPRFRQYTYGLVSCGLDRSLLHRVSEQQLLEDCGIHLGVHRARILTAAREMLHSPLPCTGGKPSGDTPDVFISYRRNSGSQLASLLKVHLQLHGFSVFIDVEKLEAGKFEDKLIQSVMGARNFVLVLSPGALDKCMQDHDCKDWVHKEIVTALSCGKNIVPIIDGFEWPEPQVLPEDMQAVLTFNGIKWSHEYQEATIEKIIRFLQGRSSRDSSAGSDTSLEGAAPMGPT

[14] = molecular target: Mitogen-activated protein kinase 7 (Homo sapiens) (UniProt Q13164); assay: ERK5 transactivation activators in reporter cells, primary screen, cell-based, HTS (AID 1508626;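 active = luciferase signal above three times the same-plate solvent-only control wells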;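 note: luciferase driven by Gal4-ERK5 fusion binding five Gal4 sites before minimal TATA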); conditions: HeLa Gal4-ERK5 transactivation, 18 h, at 5 µM, stronger effect = higher value
Chain of Mitogen-activated protein kinase 7 (Homo sapiens) (Q13164 whole entry, looked up, the tested form may be a part): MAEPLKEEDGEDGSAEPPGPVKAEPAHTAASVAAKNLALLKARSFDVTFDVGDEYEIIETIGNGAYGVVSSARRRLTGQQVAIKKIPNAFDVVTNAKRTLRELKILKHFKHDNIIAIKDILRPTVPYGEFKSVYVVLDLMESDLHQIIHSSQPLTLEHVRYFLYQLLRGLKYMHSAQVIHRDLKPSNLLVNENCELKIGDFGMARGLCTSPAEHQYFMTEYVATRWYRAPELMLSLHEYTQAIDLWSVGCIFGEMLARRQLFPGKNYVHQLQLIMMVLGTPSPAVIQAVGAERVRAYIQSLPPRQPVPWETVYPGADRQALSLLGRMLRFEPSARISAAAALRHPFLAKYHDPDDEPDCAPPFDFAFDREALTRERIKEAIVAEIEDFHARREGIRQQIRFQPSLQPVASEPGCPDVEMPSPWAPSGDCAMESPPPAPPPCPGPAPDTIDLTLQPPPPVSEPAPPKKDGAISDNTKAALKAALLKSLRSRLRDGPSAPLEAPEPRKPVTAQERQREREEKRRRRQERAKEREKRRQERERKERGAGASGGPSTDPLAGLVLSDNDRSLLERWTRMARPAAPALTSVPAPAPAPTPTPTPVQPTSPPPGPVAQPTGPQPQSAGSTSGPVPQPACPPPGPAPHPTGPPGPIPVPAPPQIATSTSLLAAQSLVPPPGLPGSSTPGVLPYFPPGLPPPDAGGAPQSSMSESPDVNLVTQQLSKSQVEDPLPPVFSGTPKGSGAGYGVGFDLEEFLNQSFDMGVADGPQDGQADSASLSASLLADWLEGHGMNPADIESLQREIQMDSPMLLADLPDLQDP

[15] = ICB984 medulloblastoma cell growth inhibition, synergistic combos for chromothripsis tumors, cisplatin or BGB combos (AID 1671451; call rule not given here;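 note: cells exposed for 96 hours before readout; 0% = vehicle DMSO and 100% = killing by high DMSO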); conditions: ICB984 medulloblastoma cells, drug combinations, stronger effect = higher value
[16] = system: F380Y; assay: modulators of BK channel variants, profiling panel, selectivity assay, cell-based, U2OS BacMam, thallium flux, beta subunits (AID 1259406;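 active = thallium flux through the channel raised or lowered by more than 3 SD from vehicle-only wells, actives on both sides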;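 note: initial slope of Thallos dye fluorescence rise after thallium is added; log ratio against the mean of 0.3% DMSO vehicle wells on the same plate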); conditions: at 30 µM
[17] = system: F380Y/beta1; assay: as above; conditions: at 30 µM
[18] = system: F380Y/beta2Delta; assay: as above; conditions: at 30 µM
[19] = ovarian cancer cell viability with rucaparib, profiling panel, oncology-focused library, rucaparib conditional (AID 1508598); conditions: patient-derived ovarian cancer cells, CellTiter-Glo viability, 144 h, stronger effect = lower value
[20] = measured here: epithelial PC-3E GFP cell survival
[21] = measured here: mesenchymal TEM4-18 mCherry cell survival
[22] = measured here: 5 uM single agent, at 5 µM

CC(=O)OCC(CCn1cnc2cnc(N)nc21)COC(C)=O
1.9%: inhibition ([15]; BGB IC20 combo, at 0.005 µM)
-40.1%: inhibition [15, 22]
-14.6%: inhibition ([15]; BGB IC40 combo, at 0.05 µM)
-6.07%: inhibition ([15]; BGB IC40 combo, at 0.005 µM)
2.8%: nuclear beta-catenin stimulation ([1]; stimulation, at 2 µM)
-37.3%: inhibition ([15]; cisplatin combo, at 0.5 µM)
1.23: normalised cell number [11, 20]
-0.751 and -0.17 and -0.227: z-score ([12]; Rieske KO mouse fibroblast survival, CellTiter-Glo 72 h)
-17.8%: inhibition ([15]; cisplatin combo, at 0.05 µM)
1.14: normalised cell number [11, 21]
inactive: nuclear beta-catenin stimulation ([1]; at 10 µM) 0.9% | insulin secretion stimulation [2] 0.7% | viability decrease [3] -11.8% | tube area decrease [4] -3.2% | GLP1 secretion stimulation [5] 0.4% | inhibition of viability [6] -2.1% | viability decrease (inhibition) [7] 15.5% | viability decrease (inhibition) [8] -9.1% | inhibition [9] -8.38% | mean signal [10] 292 | red/green cell ratio (normalised) [11] 0.92 | z-score ([12]; MELAS cybrid survival, CellTiter-Glo 48 h, stronger effect = higher value) -0.188 and -0.285 and 0.439 | remaining NAD [13] 10 nM | luciferase signal [14] 160 AU | inhibition ([15]; at 0.5 µM) -31.4% | log fold change Tl+ flux [16] 0.0311 | log fold change Tl+ flux [17] 0.035 | log fold change Tl+ flux [18] -0.0244
-37.5%: inhibition ([15]; cisplatin combo, at 5 µM)

O=C1c2c(O)ccc(O)c2C(=O)c2c(NCCNCCO)ccc(NCCNCCO)c21
active: nuclear beta-catenin stimulation ([1]; at 10 µM) 79.6% | viability decrease [3] 102% | tube area decrease [4] 109% | inhibition of viability [6] 101% | viability decrease (inhibition) [7] 102% | viability decrease (inhibition) [8] 96.1% | viability ([19]; at 0.000305 µM, OCI-P5x cells, with rucaparib 20 µM, 100% = cells with rucaparib alone) 85.2% and 88.1% | viability ([19]; at 0.00122 µM, OCI-P5x cells, with rucaparib 20 µM, 100% = cells with rucaparib alone) 98.9% and 93.9% | viability ([19]; at 0.00488 µM, OCI-P5x cells, with rucaparib 20 µM, 100% = cells with rucaparib alone) 97.7% and 84.3% | viability ([19]; at 0.0195 µM, OCI-C5x cells, with rucaparib 10 µM, 100% = cells with rucaparib alone) 83.6% and 77% | viability ([19]; at 0.0195 µM, OCI-C5x cells, without rucaparib) 87.9% and 74.9% | viability ([19]; at 0.0195 µM, OCI-P5x cells, with rucaparib 20 µM, 100% = cells with rucaparib alone) 86.2% and 68.2% | viability ([19]; at 0.0195 µM, OCI-P5x cells, without rucaparib) 74.8% and 44.3% | viability ([19]; at 0.0781 µM, OCI-C5x cells, with rucaparib 10 µM, 100% = cells with rucaparib alone) 89.4% and 82.8% | viability ([19]; at 0.0781 µM, OCI-C5x cells, without rucaparib) 78.8% and 86.1% | viability ([19]; at 0.0781 µM, OCI-P5x cells, with rucaparib 20 µM, 100% = cells with rucaparib alone) 52.6% and 49.6% | viability ([19]; at 0.0781 µM, OCI-P5x cells, without rucaparib) 27.2% and 21.5% | viability ([19]; at 0.313 µM, OCI-C5x cells, with rucaparib 10 µM, 100% = cells with rucaparib alone) 76.1% and 60.1% | viability ([19]; at 0.313 µM, OCI-C5x cells, without rucaparib) 57% and 56.6% | viability ([19]; at 0.313 µM, OCI-P5x cells, with rucaparib 20 µM, 100% = cells with rucaparib alone) 25.3% and 26% | viability ([19]; at 0.313 µM, OCI-P5x cells, without rucaparib) 12.4% and 12.3% | viability ([19]; at 1.25 µM, OCI-C5x cells, with rucaparib 10 µM, 100% = cells with rucaparib alone) 13.3% and 11.4% | viability ([19]; at 1.25 µM, OCI-C5x cells, without rucaparib) 15% and 15.4% | viability ([19]; at 1.25 µM, OCI-P5x cells, with rucaparib 20 µM, 100% = cells with rucaparib alone) 7.5% and 9.35% | viability ([19]; at 1.25 µM, OCI-P5x cells, without rucaparib) 6.58% and 5.99% | viability ([19]; at 5 µM, OCI-C5x cells, with rucaparib 10 µM, 100% = cells with rucaparib alone) 3.19% and 2.94% | viability ([19]; at 5 µM, OCI-C5x cells, without rucaparib) 2.31% and 2.92% | viability ([19]; at 5 µM, OCI-P5x cells, with rucaparib 20 µM, 100% = cells with rucaparib alone) 6.35% and 8.96% | viability ([19]; at 5 µM, OCI-P5x cells, without rucaparib) 6.78% and 6.39%
-32.5%: inhibition ([15]; cisplatin combo, at 5 µM)
0.2: normalised cell number [11, 20]
107% (inactive) and 84.4% (active): viability ([19]; at 0.00488 µM, OCI-P5x cells, without rucaparib)
14.7%: inhibition ([15]; BGB IC40 combo, at 0.005 µM)
inactive: insulin secretion stimulation [2] 3.9% | GLP1 secretion stimulation [5] -17.3% | inhibition [9] 13% | mean signal [10] 214 | red/green cell ratio (normalised) [11] 0.57 | viability ([19]; at 0.000305 µM, OCI-C5x cells, with rucaparib 10 µM, 100% = cells with rucaparib alone) 111% and 109% | viability ([19]; at 0.000305 µM, OCI-C5x cells, without rucaparib) 114% and 118% | viability ([19]; at 0.00122 µM, OCI-C5x cells, with rucaparib 10 µM, 100% = cells with rucaparib alone) 114% and 109% | viability ([19]; at 0.00122 µM, OCI-C5x cells, without rucaparib) 117% and 115% | viability ([19]; at 0.00488 µM, OCI-C5x cells, without rucaparib) 113% and 104% | remaining NAD [13] 10 nM | luciferase signal [14] 20 AU | inhibition ([15]; at 0.5 µM) -30% | log fold change Tl+ flux [16] -0.0248 | log fold change Tl+ flux [17] -0.0573 | log fold change Tl+ flux [18] 0.00615
104% (inactive) and 93.6% (active): viability ([19]; at 0.00488 µM, OCI-C5x cells, with rucaparib 10 µM, 100% = cells with rucaparib alone)
17.1%: inhibition ([15]; BGB IC20 combo, at 0.005 µM)
14.4%: nuclear beta-catenin stimulation ([1]; stimulation, at 2 µM)
0.12: normalised cell number [11, 21]
109% (inactive) and 96.8% (active): viability ([19]; at 0.00122 µM, OCI-P5x cells, without rucaparib)
101%: inhibition ([15]; BGB IC40 combo, at 0.05 µM) | inhibition ([15]; cisplatin combo, at 0.05 µM)
-40.5%: inhibition ([15]; cisplatin combo, at 0.5 µM)
100% (inactive) and 94.2% (active): viability ([19]; at 0.000305 µM, OCI-P5x cells, without rucaparib)
-34.5%: inhibition [15, 22]
